From PubChem BioAssay AID743287 (Broad Institute, 2014)
Several values for one entry are separate records, joined by “and”; a condition that tells them apart may be missing. Equal values may be shown once. In all, about 370,000 compounds went through this assay and about 2,300 (0.62%) were called active. This excerpt belongs to a sample that is enriched for actives. A number with no mark means an inactive call.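 Rule for the calls: active = lowest replicate activation of at least 40%, so every replicate reaches that level; inactive = the rest.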

Test: GLuc luminescence reporter in INS-1E cells, primary screen for activators of glucose-dependent secretion of insulin (AID 743287);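 note: 0% = median of neutral control wells and 100% = median of IBMX positive control wells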
Conditions: INS-1E GLuc reporter insulin secretion, 2-3 h, at 16.6 µM, hits give high values

| SMILES | activation |
| --- | --- |
| Cc1ccc(C)c(NC(=O)C2CCCN2C(=O)OC(C)(C)C)c1 (stereo not given) | -3.08% |
| CCN(CC)S(=O)(=O)c1ccc2nc(COC(=O)c3n[nH]c4ccccc34)[nH]c2c1 | 57.7% (active) |
| COc1ccc(CCNC(=O)CCn2c(=O)oc3ccccc32)cc1OC | 49.9% |
| COC(=O)C1=C(C)N(Cc2ccccc2)C(=NCCCOC(C)C)N[C@H]1c1ccccc1 | -19.7% |
| CCCNC(=O)N1CC(=O)N2[C@H](CO)[C@@H](c3ccc(-c4ccc(F)cc4)cc3)[C@H]2C1 | -19.7% |
| Nc1[nH]c(C(=O)c2ccccc2)c(-c2ccc(Br)cc2)c1C(=O)NC1CC1 | 2.55% |
| COc1ccc(CCNC(=O)CSc2nc(-c3ccc(OC)c(OC)c3)ccc2C#N)cc1 | 46.1% |
| Cc1ccc(S(=O)(=O)N(C)C[C@H]2Oc3c(NS(=O)(=O)c4ccc(Cl)cc4)cccc3C(=O)N([C@H](C)CO)C[C@@H]2C)cc1 | 11.6% |
| O=C(c1cnccn1)N1CC(=O)N2[C@H](C1)[C@@H](c1ccc(C3=CCCCC3)cc1)[C@@H]2CO | -9.9% |
| O=C(Cc1ccncc1)N1CC[C@@H]2[C@@H](CO)Nc3ccc(C4=CCCCC4)cc3[C@@H]21 | 8.52% |
| CCn1c(SCC(=O)Nc2ccc3c(c2)OCCO3)nnc1C(C)C | 13.3% |
| Cc1ccc2c(Cl)c(C(=O)Nc3nn[nH]n3)sc2c1 | -4.19% |
| CN(C)C(=O)C[C@H]1CC[C@@H](NC(=O)Nc2cccc(F)c2)[C@H](CO)O1 | 3.3% |
| CCCc1nc(-c2cc3cc(C)ccc3[nH]c2=O)no1 | 43.8% (active) |
| COCCCNC(=O)CCc1nc2cccnc2n1Cc1ccc(OC)cc1 | 10.4% |
| Cc1noc(C)c1NC(=O)N(C)C[C@@H]1OCCCC[C@@H](C)Oc2ccc(NC(=O)C3CCCCC3)cc2C(=O)N([C@@H](C)CO)C[C@H]1C | -7.43% |
| Cc1noc(C)c1NC(=O)N(C)C[C@@H]1Oc2c(NC(=O)CCCCCC(=O)Nc3ccccc3N)cccc2C(=O)N([C@H](C)CO)C[C@@H]1C | -5.82% |
| C=CCSc1nc(N)cc(=O)[nH]1 | 18% |
| O=C(CN1CCSCC1)N/N=C/c1ccc(F)cc1 | -0.738% |
| COc1ccc(NC(=O)CN(C)S(=O)(=O)c2ccccc2)cc1OC | 8.5% |
| C[C@H](CO)N1C[C@H](C)[C@@H](CN(C)C(=O)C2CCCCC2)OCCCC[C@H](C)Oc2ccc(N(C)C)cc2C1=O | -2.98% |
| Cc1nnc(NC(=O)CSc2nc(C3CCCCC3)nc3ccccc23)s1 | 16.1% |
| Cc1ccc(F)c(NC(=O)CCOc2ccccc2C)c1 | -15% |
| C[C@@H]1CN([C@@H](C)CO)C(=O)c2cccc(NC(=O)Nc3cccc4ccccc34)c2O[C@@H]1CN(C)CC1CC1 | 21.1% |
| Cc1ccccc1-c1ccc([C@H]2[C@@H](CO)N3C(=O)CN(C(=O)c4cccnc4)C[C@@H]23)cc1 | -14.5% |

| SMILES | activation |
| --- | --- |
| CCCN(CCC)C(=S)Nc1cc(C(=O)OC)ccc1C(=O)OC | 20.1% |
| CCc1nc2c(OCc3ccccc3)cccn2c1N(C)C(=O)c1ccco1 | 17.3% |
| C[C@H]1CN([C@@H](C)CO)C(=O)c2cccc(NC(=O)Nc3ccc(F)cc3)c2O[C@H]1CN(C)S(=O)(=O)c1cn(C)cn1 | 6.95% |
| O=C(NCCS(=O)(=O)NCc1ccc(Cl)cc1)c1ccccc1 | 18.7% |
| O=C(NCCc1ccccc1)c1c[nH]c2ccc(F)cc2c1=O | -9.34% |
| N#C[C@H]1[C@H](c2ccccc2)[C@@H](CO)N1C(=O)c1cccnc1 | 1.43% |
| O=C(C[C@@H]1CC[C@H](NC(=O)C2CC2)[C@@H](CO)O1)NCc1ccncc1 | -4.07% |
| COc1ccc(CCNC(=O)CSc2nnc3ccc(-c4ccncc4)nn23)cc1 | 4.35% |
| COCC(=O)N(C)C[C@H]1Oc2cc(C#CC(C)C)ccc2S(=O)(=O)N([C@H](C)CO)C[C@@H]1C | 1.27% |
| CCOC(=O)c1sc2nc(C)nc(SCC(N)=O)c2c1C | 13.1% |
| COC(=O)C1=C(C)N(C)C(=S)NC1c1cc(OC)ccc1OC (stereo not given) | -51% |
| COc1cccc(CNC(=O)c2cc3c(c(-c4cccc(-c5ccc(C#N)cc5)c4)n2)[C@@H](CCO)N([S@](=O)C(C)(C)C)C3)c1 | 11.4% |
| O=C(CC1CC1)N1[C@@H](CO)[C@H](c2ccccc2)C12CN(Cc1cccnc1)C2 | 2.36% |
| C[C@@H]1CCCCO[C@H](CN(C)C(=O)Cc2ccccc2)[C@H](C)CN([C@@H](C)CO)C(=O)c2cc(NS(=O)(=O)c3ccc(F)cc3)ccc2O1 | -21.1% |
| COc1cc2c(cc1OC)/C(=C/C(=O)c1ccc(NC(C)=O)cc1)NCC2 | 70% (active) |
| C[C@@H]1CCCCO[C@@H](CN(C)C(=O)CCCN(C)C)[C@@H](C)CN([C@H](C)CO)C(=O)c2cc(NC(=O)CCCN(C)C)ccc2O1 | 12.7% |
| COc1ccc(/C=C/C(=O)Nc2ccc(C34CC5CC(CC(O)(C5)C3)C4)cc2)cc1OC | 11.4% |
| COc1ccc(-c2c(NC(=O)c3ccco3)oc3ccc(Cl)cc3c2=O)cc1 | 106% (active) |
| N#Cc1cccc(-c2ccc([C@H]3[C@@H](CO)N[C@@H]3CNC(=O)C3CCC3)cc2)c1 | 7.07% |
| O=C(N[C@H](Cc1ccccc1)C(=O)N1CCCN(Cc2cccs2)CC1)[C@H]1O[C@@H](n2ccc(=O)[nH]c2=O)[C@H](O)[C@@H]1O | 13% |
| CC(C)C(C(=O)NCc1ccco1)N(CC1CCCO1)C(=O)CNS(=O)(=O)c1ccc(F)cc1 (stereo not given) | 47.3% (active) |
| O=C(Nc1ccc(S(=O)(=O)Nc2ncccn2)cc1)c1cncc(Br)c1 | 1.33% |
| O=c1[nH]c2ccccc2n1C1CCN(CCOc2ccccc2)CC1 | -4.23% |
| C[C@H]1CN([C@@H](C)CO)C(=O)Cc2cc(NC(=O)Cn3cnnn3)ccc2O[C@@H]1CN(C)Cc1ccc(-c2ccccc2)cc1 | -17.4% |
| COc1ccc(CCNC(=O)CCc2ccccc2O)cc1OC | 55.3% (active) |

| SMILES | activation |
| --- | --- |
| C/C=C/c1ccc(OCCOc2ccc(C=O)cc2OC)c(OC)c1 | 10.7% |
| C[C@H](CO)N1C[C@H](C)[C@@H](CN(C)C(=O)Cc2ccncc2)Oc2ncc(C#CCN(C)C)cc2C1=O | 36.3% |
| COc1ccc(CC(N)c2csc(NC(=O)Nc3ccc(C(C)C)cc3)n2)cc1 (stereo not given) | 193% (active) |
| O=C(C1CCCC1)N1CC2(C1)[C@H](c1ccccc1)[C@H](CO)N2CCC(F)(F)F | -20.6% |
| C[C@@H]1CN([C@H](C)CO)C(=O)c2cc(NS(=O)(=O)c3ccc(F)cc3)ccc2O[C@@H]1CN(C)S(C)(=O)=O | 12.8% |
| COc1ccc(NC(=O)Nc2cccc3c2O[C@H](CN(C)Cc2ccc(Cl)c(Cl)c2)[C@H](C)CN([C@@H](C)CO)C3=O)cc1 | -19% |
| CCCCCN1CC(O)=C(c2nc(-c3ccc(Cl)cc3)cs2)C1=N | 35.7% |
| C[C@H]1CN(C)C(=O)c2cccc(N(C)C)c2O[C@@H]1CN(C)C | -6.84% |
| CC1CN(Cc2ccccc2)C(=S)NC1=O (stereo not given) | 41.2% (active) |
| CO[C@H]1CN(C)C(=O)c2ccc(NC(=O)c3cc(C)on3)cc2OC[C@@H](C)NC[C@@H]1C | 14.3% |
| O=C(COc1ccccc1O)NC1CCCC1 | 11.6% |
| CNC[C@@H]1Oc2ccc(NC(C)=O)cc2CC(=O)N(C)C[C@@H]1C | 3.12% |
| O=C(Nc1ccc(C(F)(F)F)cc1)N1[C@@H]2CNC[C@H]1C2c1ccc(-c2ccncc2)cc1 (stereo not given in full) | 3.37% and 12.2% |
| COc1cccc(S(=O)(=O)N2[C@@H]3CNC[C@H]2C3c2ccc(-c3cccc(C(=O)N(C)C)c3)cc2)c1 (stereo not given in full) | 11.3% and 0.645% |
| CCc1nc2c(OCc3ccc(F)c(F)c3)cccn2c1N(C)C(=O)c1ccco1 | -1.95% |
| COc1ccc(CCNC(=O)CCn2c(=O)c3ccccc3n(CC(=O)NCC3CCCO3)c2=O)cc1OC (stereo not given) | 55.9% (active) |
| Cc1cccc(CS(=O)(=O)c2ncc(Cl)c(C(=O)Nc3ccc(F)cc3)n2)c1 | 44.8% (active) |
| Cc1ccc(-c2ccc3c(c2)O[C@@H](CN(C)C(=O)NC(C)C)[C@@H](C)CN([C@H](C)CO)S3(=O)=O)cc1 | 4.12% |
| CCOC(=O)c1cc(-c2ccc(Cl)s2)nc2c1c(C)nn2C | 60% (active) |
| COc1ccc(Cc2nnc(SCC(=O)Nc3ccc(C)c(C)c3)o2)cc1OC | 71.9% (active) |
| O=C(COC(=O)c1ncc(Cl)c(Cl)c1Cl)NC1CCS(=O)(=O)C1 (stereo not given) | 53.1% (active) |
| Cc1nc2ccccn2c(=O)c1NC(=O)c1cccs1 | 3.74% |
| COc1ccc(OC)c(NC(=O)c2cnn(-c3ccccc3Cl)c2NC(=O)c2ccco2)c1 | -0.082% |
| CCOc1ncccc1C(=O)Nc1ccc(S(=O)(=O)Nc2nc(C)cc(C)n2)cc1 | 65.9% (active) |
| CC[C@@H]1CC2=C(C(=O)OC(C)(C)O2)[C@@H](CC)O1 | -0.455% |
